Among the data in publication PMC7819943, “Rice protein-binding microarrays: a tool to detect cis-acting elements near promoter regions in rice” are binding signal values, retold here.

In all, about 39,000 sequences were measured (“fluorescence intensity (a.u.)”: median about 4,300, highest 2% from about 39,000 on). This excerpt belongs to a sample that is enriched for the highest values.

In this assay the target is T1, OsSMF1 (Oryza sativa, UniProt Q6ZLB0 1-436).
T1 sequence: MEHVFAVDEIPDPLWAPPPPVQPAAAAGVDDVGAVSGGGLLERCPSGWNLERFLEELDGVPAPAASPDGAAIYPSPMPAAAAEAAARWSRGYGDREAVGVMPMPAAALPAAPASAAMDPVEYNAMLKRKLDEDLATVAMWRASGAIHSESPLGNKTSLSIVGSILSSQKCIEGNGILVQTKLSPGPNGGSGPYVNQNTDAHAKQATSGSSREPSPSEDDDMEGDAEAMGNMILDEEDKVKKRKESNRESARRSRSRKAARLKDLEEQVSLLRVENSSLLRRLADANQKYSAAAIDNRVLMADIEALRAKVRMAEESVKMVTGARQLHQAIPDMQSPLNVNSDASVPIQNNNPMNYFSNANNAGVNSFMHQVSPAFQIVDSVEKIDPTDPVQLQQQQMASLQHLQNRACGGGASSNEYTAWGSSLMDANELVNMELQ
As to the kind of experiment: protein-binding microarray (RPBM); PBS, 2% BSA, 51.3 ng/ul salmon testes DNA, 50 uM zinc acetate, 200 nM TF, 25 C, 1 h; high values mean tight binding. The note with it: protein: recombinant; tags: N-terminal polyhistidine and DsRed monomer fusion (pET32a); chain copies: 2; label: CyDye5-dUTP incorporated in the synthesized complementary strand; 3' TTTTT single-stranded linker to array surface; dsDNA, one strand shown. Put shortly: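 In PBS with 2% BSA, salmon testes DNA and 50 µM zinc acetate, 200 nM protein was incubated on a custom Agilent array at 25 °C for 1 h and then washed off. The array had been made double-stranded by primer extension with Cy5-dUTP and blocked with 2% BSA. The proteins were transcription factors fused N-terminally to polyhistidine and DsRed, expressed in E. coli BL21-CodonPlus and purified on Ni–NTA. The binding signal is per-feature fluorescence intensity (arbitrary units) from an Axon 4000B scanner.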
Consider “AATCAACAAATAACTAATATTCTTACATCAGCTACTATAACGGAGTCACCTAGTGCAG”, for which the binding signal was 28600 fluorescence intensity (a.u.). For “GGTGTGAGTGTGATGTTGCTCGTGTAATGATGCGTGTGCGCGGAGTCACCTAGTGCAG”, the binding signal is 5000 fluorescence intensity (a.u.). Next, “TGCTATGCTATGGCAAGAACATCTTGAGCCATGACATCATCGGAGTCACCTAGTGCAG”: 4390 fluorescence intensity (a.u.). Consider “ATGTGACTACCACCTCTAAATTTATCTATTTTATTCACTCCGGAGTCACCTAGTGCAG”, for which the binding signal is 18600 fluorescence intensity (a.u.). Next, “TGCTTCGCCAGTGAATCGCGTGGATATAAATGGGCCTCTCCGGAGTCACCTAGTGCAG”: 3440 fluorescence intensity (a.u.); “CATATAATTGATAGCAGCATGACAGATTGCCAGTTAGCCGCGGAGTCACCTAGTGCAG”: 3290 fluorescence intensity (a.u.); “CTCGGCTGTTGCGCCTTCGTTTTGCACCGAGGCTGTGCTACGGAGTCACCTAGTGCAG”: 55500 fluorescence intensity (a.u.).

For “CTAGCCACTGAAGCATGGGTCATGATACAGCAGTTAATATCGGAGTCACCTAGTGCAG”, the binding signal was 3440 fluorescence intensity (a.u.).

As for “ACTATAATTCATGGGATTATGTGCCAGCAGTCATAATATCCGGAGTCACCTAGTGCAG”, the binding signal was 3180 fluorescence intensity (a.u.). Under “ACCAAAGTTGGTACAAGTGTATAATCAGAATGGGAGAGCGCGGAGTCACCTAGTGCAG” stands 21600 fluorescence intensity (a.u.); under “CTTTCCCTATCTTTCTCCTCATCATATGTGTCATGATGCACGGAGTCACCTAGTGCAG”, 9020 fluorescence intensity (a.u.).

Turning to “ACCTGTATTTGTCATTATTTAGTGGACTCTGCTTAGTTCTCGGAGTCACCTAGTGCAG”, the binding signal is 3390 fluorescence intensity (a.u.).

With “TTTTATGTATGTATTCAAATATTTCGATGTGACGGAATTTCGGAGTCACCTAGTGCAG”, the binding signal was 4210 fluorescence intensity (a.u.). Next, “TTTTATTTCATTATATGATCCCATCAAATATAAATTAGCACGGAGTCACCTAGTGCAG”: 48500 fluorescence intensity (a.u.).

Turning to “CCCACCCCGCGTGCAGCTTAGGCGAACCCTCCTCCCTCCGCGGAGTCACCTAGTGCAG”, the binding signal was 3660 fluorescence intensity (a.u.). For the sequence “GCAGTAGACACGACGTACTTGTCAATGGTGAGGCATTTATCGGAGTCACCTAGTGCAG”, the binding signal is 3350 fluorescence intensity (a.u.).

Consider “ACCACATCCACTGCCGCGCCACGCCTCTCGGCCGCCACACCGGAGTCACCTAGTGCAG”, for which the binding signal is 3770 fluorescence intensity (a.u.).

For “ATTTCTACCTGACGAAGTGACGATGCACTAGCCAGCTACTCGGAGTCACCTAGTGCAG”, the binding signal was 3900 fluorescence intensity (a.u.). Next, “AGAAGAGAATGGAGTGGAGCTGACATGTGGGCTCCACCATCGGAGTCACCTAGTGCAG”: 3950 fluorescence intensity (a.u.). Under “AACCAACGGTCGCTGTTACGCCACGTCACCTCACCGACGCCGGAGTCACCTAGTGCAG” stands 39200 fluorescence intensity (a.u.); under “TGTGAGCACGGATCGACGATGAAAACAGACGAAGAACATTCGGAGTCACCTAGTGCAG”, 27400 fluorescence intensity (a.u.). Take “GGCTCGCAGAAAGGCGGACGACAAGGGCTCAGCAGGGTCACGGAGTCACCTAGTGCAG”: the binding signal is 39500 fluorescence intensity (a.u.).

Regarding “GAGAAATGACGACACATCCTCTCGAGTGATCAGGATCCGTCGGAGTCACCTAGTGCAG”, the binding signal was 3590 fluorescence intensity (a.u.).
